GLP1R inv ag: qHTS of GLP-1 Receptor Inverse Agonists (Inhibition Mode); Glucagon-like peptide 1 receptor (Homo sapiens), P43220; HEK293 GLP-1R CRE-luciferase, luminescence, 24 h; GLP-1R form is constitutively active; Potency, µM (top dose mostly 38.3 µM), for inactives: top-dose activity change, negative = inhibition, most hits filed as inhibitors; 410,000 compounds, 1.6% hits; also: % is scaled to controls: 0 for no effect and ±100 for the full control effect; nearly all actives have a fitted effect of over 55% in size
Target sequence (P43220 whole entry, looked up): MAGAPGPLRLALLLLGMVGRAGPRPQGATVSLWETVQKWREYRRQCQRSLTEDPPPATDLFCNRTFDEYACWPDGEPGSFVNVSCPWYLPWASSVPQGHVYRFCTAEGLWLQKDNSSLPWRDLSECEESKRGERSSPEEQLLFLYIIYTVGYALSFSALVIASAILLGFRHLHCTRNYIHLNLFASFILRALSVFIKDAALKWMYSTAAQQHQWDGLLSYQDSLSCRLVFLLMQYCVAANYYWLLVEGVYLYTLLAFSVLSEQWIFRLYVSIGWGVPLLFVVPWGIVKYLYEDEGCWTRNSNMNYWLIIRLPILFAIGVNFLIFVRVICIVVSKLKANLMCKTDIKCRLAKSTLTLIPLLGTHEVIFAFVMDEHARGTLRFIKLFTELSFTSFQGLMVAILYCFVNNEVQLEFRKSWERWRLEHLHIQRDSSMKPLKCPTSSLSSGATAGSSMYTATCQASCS
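qHTS in 1536-well format: reporter HEK293 cells expressing constitutive GLP-1R activity in DMEM + 10% Nu serum, 24 hr with compounds at 37 deg C, luminescence read after 12 min with detection reagent.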
TrxR1 inh: qHTS Assay for Inhibitors of Mammalian Selenoprotein Thioredoxin Reductase 1 (TrxR1): qHTS; AID 588453, 2011; recombinant rTrxR1, NADPH fluorescence consumption, selenite substrate; Potency, µM (series often up to 114 µM), for inactives: at the highest dose activity change, negative = inhibition, hits mostly inhibitors; Thioredoxin reductase 1, cytoplasmic (Rattus norvegicus), O89049; 390,000 compounds, 1% hits; also: % is scaled to controls: 0 for no effect and ±100 for the full control effect; nearly all actives have a fitted effect of over 65% in size
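Rat TrxR1 (90 nM in the dispensed reagent) was pre-reduced with 400 uM NADPH for 5 min at room temperature, then incubated with compound for 15 min. After 400 uM selenite was added, NADPH fluorescence (Ex 340/Em 450 nm) was followed for 8 min.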
TrxR1 substrate: qHTS Assay for Substrates of Mammalian Selenoprotein Thioredoxin Reductase 1 (TrxR1): qHTS; 390,000 compounds, 0.01% hits; Potency, µM (highest dose often 114 µM), for the others: at the highest dose activity change, negative = substrate turnover; AID 588456, 2011; Thioredoxin reductase 1, cytoplasmic (Rattus norvegicus), O89049; purified TrxR1 substrate turnover, NADPH consumption readout; also: % is scaled to controls: 0 for no effect and ±100 for the full control effect; nearly all actives have a fitted effect of over 50% in size
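Rat TrxR1, dispensed at 90 nM, was prereduced with 400 uM NADPH (final) for 5 min at ~22 deg C, then incubated with compound 15 min before 400 uM selenite. A first-read NADPH fluorescence drop versus no-compound background flagged substrates.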
GLP1R cytotox: qHTS of GLP-1 Receptor Inverse Agonists: Cytotox Screen. 410,000 compounds, 0.13% hits. HEK293 cAMP-luciferase reporter cells, luminescence, 24 h. Potency, µM (highest dose often 38.3 µM), without a hit: at the top dose activity change, negative = inhibition, usual class: inhibitors;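 also: loss of luciferase light is scored as toxicity; % is scaled to controls: 0 for no effect and ±100 for the full control effect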
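Compound-treated cells are incubated 24 hr at 37 deg C under 5% CO2 after a 12 hour attachment period, then luciferase detection reagent is added and luminescence is measured following 12 min at room temperature; lowered signal indicates toxicity.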
IDH1 R132H inh: qHTS for Inhibitors of mutant isocitrate dehydrogenase 1 (IDH1): qHTS; Isocitrate dehydrogenase [NADP] cytoplasmic (Homo sapiens), O75874; IDH1-R132H enzyme, NADPH consumption, diaphorase/resazurin fluorescence; Potency, µM (highest dose often 76.6 µM), without a hit: top-dose activity change, negative = inhibition, usual class: inhibitors; 390,000 compounds, 0.093% hits; AID 602179, 2012; also: % is scaled to controls: 0 for no effect and ±100 for the full control effect; nearly all actives have a fitted effect of over 65% in size
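IDH1-R132H (0.5 ug/mL) preincubated 30 min with compound, then NADPH (0.016 mM) and alpha-KG (2 mM) added; 80 min at RT, pH 7.5. Remaining NADPH coupled via diaphorase/resazurin to fluorescence (540/590 nm); concentration-response curves normalized to no-enzyme control.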
GLP1R ag: qHTS of GLP-1 Receptor Agonists; Glucagon-like peptide 1 receptor (Homo sapiens), P43220; HEK293 GLP-1R CRE-luciferase, luminescence, 4-6 h; cells express a hypersensitive GLP-1R form; Potency, µM (highest dose often 45.6 µM), for the others: at the top dose activation, hits mostly activators; 380,000 compounds, 0.007% hits; also: % of control where 0% means no effect
Active calls of the source: *; [ ] = dose if it differs, or a comment. A selection: hits, their analogues and other compounds. The true share with any hit is near 2.7%. Calls follow the shape of the dose curve; as a rule, active = well fitted curve in the direction sought with a large enough effect; inconclusive = small, poorly fitted or top-dose-only effect, or another doubt; inactive = no such curve, though single readings can be large; an effect the other way counts as inactive or inconclusive. Potency is read from the fitted curve at half-maximal effect.

For COC(=O)c1nc(NC(=O)c2cc(OC)c(OC)c(OC)c2)n[nH]1 the results were GLP1R inv ag 14.0%, TrxR1 inh 39.8µM*, TrxR1 substrate 2.6%, GLP1R cytotox -6.1%, IDH1 R132H inh 0.8% and GLP1R ag 0.3%.
`Cc1ccccc1CS(=O)(=O)c1ncc(Cl)c(C(=O)Nc2ccc(F)cc2)n1` gave GLP1R inv ag inconclusive, TrxR1 inh -0.3%, TrxR1 substrate -3.3%, GLP1R cytotox inconclusive, IDH1 R132H inh -3.6% and GLP1R ag -12.4%.
O=C(CCl)N(C1CCCC1)C1CCS(=O)(=O)C1 (stereo unspecified) was read as GLP1R inv ag 4.47µM*, TrxR1 inh inconclusive, TrxR1 substrate 5.7%, GLP1R cytotox 6.2%, IDH1 R132H inh 1.4% and GLP1R ag -1.7%.
Screening COc1ccc2c(c1)nc(N)n2Cc1ccccc1 returned GLP1R inv ag -18.0%, TrxR1 inh 22.4%[11.4 µM], TrxR1 substrate 7.1%[57.1 µM], GLP1R cytotox -8.8%, IDH1 R132H inh 3.7% and GLP1R ag -0.4%.
For COc1ccc(N2C(=O)CC(NCC#N)C2=O)cc1 (stereo unspecified) the results were GLP1R inv ag 5.1%, TrxR1 inh 31.6µM*, TrxR1 substrate 1.3%, GLP1R cytotox -15.3%, IDH1 R132H inh 18.4% and GLP1R ag 5.5%.
Screening O=C(NCCN1CCOCC1)c1ccc(Cl)c(S(=O)(=O)N2CCCCC2)c1 returned GLP1R inv ag -5.9%, TrxR1 inh 0.8%, TrxR1 substrate 0.5%, GLP1R cytotox 6.3%, IDH1 R132H inh 11.0% and GLP1R ag 3.3%.
`CC(C)(C)n1nnnc1C(c1cccs1)N1CCCc2ccccc21` (stereo unspecified) gave GLP1R inv ag 11.2µM*, TrxR1 inh -2.8%, TrxR1 substrate -4.1%, GLP1R cytotox 1.7%, IDH1 R132H inh 3.1% and GLP1R ag -10.5%.
`CCc1ccccc1NC(=O)Cn1ccn(Cc2ccccc2)c(=O)c1=O` gave GLP1R inv ag 16.1%, TrxR1 inh 42.0%[11.4 µM], TrxR1 substrate -2.5%, GLP1R cytotox 13.7% and IDH1 R132H inh 4.6%.
Screening O=C(Nc1ccccc1F)c1nc(S(=O)(=O)Cc2ccccc2F)ncc1Cl returned GLP1R inv ag 11.2µM*, TrxR1 inh 1.58µM*, TrxR1 substrate 10.3%, GLP1R cytotox inconclusive and IDH1 R132H inh 0.0%.
`CN(C)C(CNC(=O)c1ccc(Cl)c(S(=O)(=O)N2CCCCCC2)c1)c1ccccc1` (stereo unspecified) gave GLP1R inv ag 7.94µM*, TrxR1 inh 4.6%, TrxR1 substrate 1.5%, GLP1R cytotox -0.2%, IDH1 R132H inh 13.6% and GLP1R ag 9.2%.
COc1ccc(F)c(CN2CCC(CO)(Cc3cccc(C(F)(F)F)c3)CC2)c1 was read as GLP1R inv ag inconclusive, TrxR1 inh 5.7%, TrxR1 substrate -10.0%, GLP1R cytotox -3.3%, IDH1 R132H inh 3.8% and GLP1R ag 11.2%.
`CC1(C)CC(NC(=O)c2cccc(S(=O)(=O)N(Cc3ccccc3)c3ccccc3)c2)CC(C)(C)N1` gave GLP1R inv ag inconclusive, TrxR1 inh -3.8%, TrxR1 substrate -8.5%, GLP1R cytotox inconclusive, IDH1 R132H inh -13.8% and GLP1R ag -28.6%.
`Cc1cccc(CN2Cc3cccc4c3[C@H](C=CC4)CC2=O)c1` gave TrxR1 inh -10.7% and TrxR1 substrate -3.2%.
For CCc1nn(CC(=O)NCCCN(CC)CC)c(=O)c2cc3sc(C)cc3n12 the results were GLP1R inv ag 10µM*, TrxR1 inh 16.6%, TrxR1 substrate 7.1%, GLP1R cytotox -15.6%, IDH1 R132H inh 5.1% and GLP1R ag 8.1%.
For S=C(Nc1ccccn1)c1ccccn1 the results were GLP1R inv ag 0.891µM*, TrxR1 inh -1.1%[57.1 µM], TrxR1 substrate -6.9%, GLP1R cytotox 1µM*, IDH1 R132H inh 3.2% and GLP1R ag -16.7%.
For O=C(CCCN1C(=O)NC2(CCCC2)C1=O)Nc1ccc(F)cc1 the results were GLP1R inv ag -19.7%, TrxR1 inh 5.8%, TrxR1 substrate 0.1%, GLP1R cytotox 6.6%, IDH1 R132H inh 3.5% and GLP1R ag 8.2%.
`CC(C)(C)OC(=O)NCCc1nnc(SCc2ccccc2Cl)o1` gave GLP1R inv ag 0.0%, TrxR1 inh -4.2%, TrxR1 substrate -6.3%, GLP1R cytotox 3.2%, IDH1 R132H inh 2.6% and GLP1R ag 21.5%.
O=C(CN1C(=O)/C(=C/c2ccc(C(F)(F)F)cc2)Sc2ccccc21)NCCCN1CCOCC1 was read as GLP1R inv ag inconclusive, TrxR1 inh 11.4%, TrxR1 substrate -2.1%, GLP1R cytotox -24.6%, IDH1 R132H inh -1.7% and GLP1R ag 17.1%.
CCOc1ccc(CN2CCC(C(=O)Nc3cccc(-c4ccn[nH]4)c3)CC2)cc1Cl was read as GLP1R inv ag 10µM*, TrxR1 inh 20.9%, TrxR1 substrate -4.5%, GLP1R cytotox inconclusive, IDH1 R132H inh -1.2% and GLP1R ag -1.1%.
For CCCN1CNc2c(c(=O)[nH]c(=S)n2CCc2cc(OC)cc(OC)c2)C1 the results were TrxR1 inh -2.2% and TrxR1 substrate -2.5%.
Screening CCOC(=O)c1c(C)nc2sc(C(=O)Nc3ccc(C(C)=O)cc3)c(N)c2c1-c1ccc(OC)cc1 returned GLP1R inv ag 8.91µM*, TrxR1 inh 15.3%, TrxR1 substrate 21.9%, GLP1R cytotox 339.6%, IDH1 R132H inh 0.5% and GLP1R ag 3.7%.
For CCOc1ccc(NC(=O)c2oc3ccccc3c2NC(=O)Cc2ccc(F)cc2)cc1 the results were GLP1R inv ag 0.0%, TrxR1 inh 20.3%, TrxR1 substrate 22.6%, GLP1R cytotox -7.6%, IDH1 R132H inh -18.1% and GLP1R ag 0.1%.
Screening Cc1cccc2sc(N(CCCN(C)C)C(=O)CCc3ccccc3)nc12 returned GLP1R inv ag 2.82µM*, TrxR1 inh 0.6%, TrxR1 substrate -4.3%, GLP1R cytotox inconclusive, IDH1 R132H inh 8.3% and GLP1R ag -13.3%.

Compound activity from PubChem.
